What all share (assay): NCI-60 one-dose screen, 48 h (100 = growth as untreated, 0 = no growth, -100 = all killed)
Holding throughout (settings): 10 µM unless noted

Experiment [1] relates to NCI-H23 lung.
Experiment [2] deals with NCI-H322M lung.
The subject of experiment [3] is HOP-62 NSCLC.
Experiment [4] concerns NCI-H460 lung.
For experiment [5], the system named is HOP-92 NSCLC.
The test system of experiment [6] is NCI-H522 lung.
In experiment [7] the test system is A549/ATCC NSCLC.
Experiment [8] relates to 786-0 renal.
Experiment [9] relates to DU-145 prostate.
For experiment [10], the system named is K-562 leukemia.
The test system of experiment [11] is MALME-3M melanoma.
Experiment [12] deals with MDA-MB-231 breast.
Experiment [13] deals with RXF 393 renal.
For experiment [14], the system named is SF-268 CNS.
Experiment [15] relates to SF-295 CNS.
The subject of experiment [16] is SF-539 CNS.
The test system of experiment [17] is UACC-257 melanoma.
Experiment [18] has as its system M14 melanoma.
The subject of experiment [19] is HCT-15 colon.
The test system of experiment [20] is COLO 205 colon.

About 83,000 compounds went through this panel and 20% of them were active in at least one assay; those are over-represented in the sample as a whole.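 Percent growth is the endpoint: 0 to 100 indicates growth inhibition (40 means 60% inhibition), 0 means no net growth, and negative values indicate cell death.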 A number with no mark means an inactive call. Activity calls are given as the source filed them. Rule for the calls: active = growth percent below 10; inactive = the rest.

With `COc1cc(CNC(=O)Cc2ccccc2)ccc1OCc1cn(-c2ccc(F)cc2)nn1`, the growth was 94.9% in [1]; 103% in experiment [2]; 104% in experiment [3]; 101% in experiment [4]; 107% in experiment [5]; 90.1% in experiment [6]. Moreover, the growth in experiment [7] was 97.5%; in experiment [8] it was 104%; in experiment [9], 108%; in experiment [10], 91.8%; in [11], 114%; in experiment [12], 89.5%. For the same compound, the growth in experiment [13] is 125%; in experiment [14] it was 98.1%; in experiment [15], 101%; in experiment [16] it was 99.5%; in [17], 97.7%; in [18], 101%. In addition, the growth in experiment [19] is 106%.

In the case of `CCCCN1CCN(c2ccc3nc(-c4ccc5nc(-c6ccc(C(F)(F)F)cc6)[nH]c5c4)[nH]c3c2)CC1`, the growth in experiment [1] was -85.1% (active); in experiment [2], -94.1% (active); in [3], -78.5% (active); in experiment [4], -79.9% (active); in experiment [5], -13.5% (active); in [6] it was -38.2% (active). Also, the growth in experiment [7] is -71.9% (active); in [8], -84.9% (active); in experiment [9], -95.5% (active); in experiment [10], -65.8% (active); in [11], -74.2% (active); in experiment [12] it was -88.9% (active). Moreover, the growth in experiment [13] was -82% (active); in experiment [14], -71.8% (active); in experiment [15], -84% (active); in [16], -92.8% (active); in [17] it was -16.2% (active); in experiment [18], -63.5% (active). Besides, the growth in experiment [19] is -79% (active).

Turning to `O=c1oc2ccc(F)cc2c(=O)n1-c1ccc(Br)cc1F`, the growth was 1.49% (active) in [1]; 6.65% (active) in experiment [2]; -0.164% (active) in experiment [3]; 4.13% (active) in experiment [4]; -15.2% (active) in experiment [5]; 4.2% (active) in experiment [7]. Besides, the growth is 2.85% (active) in experiment [8]; 27.7% in experiment [20]; 14.5% in [9]; 6.75% (active) in [10]; -23% (active) in [11]; -22% (active) in experiment [12]. Further, the growth in [13] is -0.594% (active); in experiment [14], 11.2%; in [15], -50.6% (active); in experiment [16], 2.6% (active); in [17] it was -17.4% (active); in [18] it was -2.25% (active). In [19], the growth is 2.89% (active).

Regarding `O=C1C(Cl)=C(NCc2ccco2)C(=O)c2ccccc21`, the growth in [1] is 37.3%; in experiment [2] it was 115%; in [3], 37%; in [4], 54.5%; in experiment [5], 103%; in [7], 47.4%. Besides, the growth was 113% in experiment [8]; 84.8% in experiment [20]; 15.6% in [9]; 70.6% in [10]; 54.6% in [11]; 68.1% in experiment [12]. Also, the growth in experiment [13] is 101%; in [14], 103%; in experiment [15] it was 75.8%; in experiment [16], 115%; in [17] it was 58.7%; in [18], 77.4%. In addition, the growth in experiment [19] was 81.3%.

`CCOc1cccc(/C=N/NC(=O)C(=O)Nc2cccc(C(F)(F)F)c2)c1O`: the growth in [1] was 43.4%; in experiment [2] it was 30.7%; in experiment [3] it was 39.1%; in experiment [4], 15.2%; in experiment [5], 43.8%; in experiment [8] it was 23%. For the same compound, the growth is 11.5% in experiment [20]; 39.8% in experiment [9]; 21.7% in experiment [10]; 56.7% in experiment [11]; 31.7% in experiment [12]; 37.6% in experiment [13]. In addition, the growth in experiment [14] is 35.4%; in experiment [15] it was 10%; in experiment [16], 11.7%; in experiment [17], 5.14% (active); in [18], 13.2%; in experiment [19], 22.3%.

`O=c1nc2sc3nc4ccccc4cc3cc-2s1`: the growth in experiment [1] was 101%; in [2], 106%; in experiment [3] it was 104%; in experiment [4] it was 106%; in experiment [5], 125%; in [7], 117%. The growth in experiment [8] was 103%; in [20], 127%; in experiment [9], 114%; in [11] it was 116%; in [12] it was 108%; in experiment [13], 117%. Also, the growth in experiment [14] was 132%; in experiment [15], 104%; in experiment [16], 101%; in experiment [17] it was 98.8%; in experiment [18], 100%; in experiment [19], 104%.

The values are drawn from PubChem BioAssay (NCI).
